Compound activity (PubChem)
rTrxR1 inhibitor: inhibitors of rat thioredoxin reductase 1; AID 588453; actives 1% (n = 390,000); O89049; Potency, µM (top dose mostly 114 µM), without a hit: top-dose activity change, negative = inhibition, hits mostly inhibitors; recombinant rTrxR1, NADPH fluorescence consumption, selenite substrate; further: nearly all actives have a fitted effect of over 65% in size
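Rat TrxR1 (90 nM in the dispensed reagent) was pre-reduced with 400 uM NADPH for 5 min at room temperature, then incubated with compound for 15 min. After 400 uM selenite was added, NADPH fluorescence (Ex 340/Em 450 nm) was followed for 8 min.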
mIDH1 inhibitor: inhibitors of human mutant IDH1 R132H. AID 602179. IDH1-R132H enzyme, NADPH consumption, diaphorase/resazurin fluorescence. actives 0.093% (n = 390,000). Potency, µM (top dose mostly 76.6 µM), for the others: top-dose activity change, negative = inhibition, most hits filed as inhibitors. O75874; further: nearly all actives have a fitted effect of over 65% in size
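IDH1-R132H (0.5 ug/mL) preincubated 30 min with compound, then NADPH (0.016 mM) and alpha-KG (2 mM) added; 80 min at RT, pH 7.5. Remaining NADPH coupled via diaphorase/resazurin to fluorescence (540/590 nm); concentration-response curves normalized to no-enzyme control.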
PLK1 PBD inh: inhibitors of human PLK1 polo-box domain binding. AID 720504. Potency, µM, inactives show max response, negative = inhibition, actives largely listed as inhibitors. actives 2.8% (n = 360,000). Plk1 PBD binding of FITC phosphopeptide, fluorescence polarization. P53350; further: series mostly up to about 57 µM; nearly all actives have a fitted effect of over 65% in size
Target sequence (P53350 whole entry, looked up, the tested form may be a part): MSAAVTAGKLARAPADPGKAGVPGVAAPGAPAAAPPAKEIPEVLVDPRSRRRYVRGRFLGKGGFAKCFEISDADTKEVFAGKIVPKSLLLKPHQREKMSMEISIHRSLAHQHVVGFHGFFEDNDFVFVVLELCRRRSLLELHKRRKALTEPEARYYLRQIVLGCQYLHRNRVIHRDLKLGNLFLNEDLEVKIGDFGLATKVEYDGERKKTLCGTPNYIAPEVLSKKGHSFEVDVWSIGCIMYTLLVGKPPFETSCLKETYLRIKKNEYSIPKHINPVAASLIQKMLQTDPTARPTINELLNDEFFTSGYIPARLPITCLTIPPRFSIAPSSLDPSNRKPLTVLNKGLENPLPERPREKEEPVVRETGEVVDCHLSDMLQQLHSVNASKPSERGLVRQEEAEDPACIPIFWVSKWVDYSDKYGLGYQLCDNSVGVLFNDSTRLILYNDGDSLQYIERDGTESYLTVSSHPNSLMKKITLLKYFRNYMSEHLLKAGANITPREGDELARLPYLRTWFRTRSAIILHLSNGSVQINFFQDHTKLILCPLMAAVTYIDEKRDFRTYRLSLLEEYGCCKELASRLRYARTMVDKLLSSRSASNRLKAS
TrxR1 substrate: is turned over as a substrate by rat TrxR1 | O89049 | purified TrxR1 substrate turnover, NADPH consumption readout | Potency, µM (series often up to 114 µM), inactives show at the highest dose activity change, negative = substrate turnover | actives 0.01% (n = 390,000) | AID 588456; further: nearly all actives have a fitted effect of over 50% in size
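Rat TrxR1, dispensed at 90 nM, was prereduced with 400 uM NADPH (final) for 5 min at ~22 deg C, then incubated with compound 15 min before 400 uM selenite. A first-read NADPH fluorescence drop versus no-compound background flagged substrates.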
VDR inhibitor: inhibitors of human vitamin D receptor | VDR-SRC2-3 peptide fluorescence polarization, 2 h | actives 0.93% (n = 400,000) | Potency, µM, for inactives: max response, negative = inhibition, most hits filed as inhibitors
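The screen uses fluorescence polarization to detect compounds that interfere with recruitment of the SRC2-3 coactivator peptide to VDR; plates are read after 2 h at room temperature.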
Sfp inh: Sfp phosphopantetheinyl transferase inhibition; actives 3.5% (n = 310,000); Biochemical Sfp PPTase activity, qHTS; AID 1490; Potency, µM, without a hit: largest response in the series, negative = inhibition, most hits filed as inhibitors; Q9F4F7;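 further: the enzyme is Sfp with the accession as filed and its product quenches rhodamine fluorescence; 0% = enzyme reaction without inhibitor and -100% = no enzyme wells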
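Sfp 15 nM + cpd, 15 min RT; start w/ rhodamine-CoA 5 uM, BHQ-2-YbbR 12.5 uM (final); 50 mM Hepes pH 7.6, 10 mM MgCl2, 0.01% NP-40, 0.01% BSA; read 525/598 nm at 0 and 30 min.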
Starred values were filed as active, the others as inactive; ? = inconclusive; . = no result given; [ ] = remark or other dose. Only some compounds are listed: those with a hit (about 5.2% of all), similar ones and a draw of the others. The call rests on the fitted dose curve; in most records, active means well fitted curve in the direction sought with a large enough effect; inconclusive means small, poorly fitted or top-dose-only effect, or another doubt; inactive means no such curve, though single readings can be large; an effect the other way counts as inactive or inconclusive. Unless noted, on the % scale 0 is the no-effect control and ±100 the full control effect; potency means the concentration at half of the fitted maximal effect.

SMILES | rTrxR1 inhibitor | mIDH1 inhibitor | PLK1 PBD inh | TrxR1 substrate | VDR inhibitor | Sfp inh
O=c1[nH]c2ccccc2c(O)c1-c1ccccc1[N+](=O)[O-] | 20%[57.1 µM] | 8% | 24µM* | 6%[57.1 µM] | -13% | 2%
CCCNC(=O)Cn1sc2nc(C)cc(C)c2c1=O | -21% | -5% | 1.7µM* | -7% | 5µM* | 1.8µM*
Cc1cc(O)c2c(c1O)C(=O)C(O)=C(O)C2=O | . | . | . | . | 8.9µM* | 45µM*
O=C1NC2(CCCCCC2)C(=O)N1Cc1cccc([N+](=O)[O-])c1 | 25% | -6% | 27µM* | 3% | ? | 7%
CN(C)c1ccc(/C=C/c2cc3ccccc3cn2)cc1 | -15% | . | . | -8% | . | .
O=C1CC(Sc2nnc(-c3ccccc3)o2)C(=O)N1c1ccccc1 (configuration not stated) | 7.1µM* | 3% | ? | -1% | -5% | 22µM*
Cc1ccc(CN(Cc2cc3cc4c(cc3[nH]c2=O)OCCO4)Cc2nnnn2Cc2ccco2)cc1 | ? | -2% | -28% | 24% | ? | 10µM*
Cc1ccc(S(=O)(=O)N2CCN(c3nc(-n4cncn4)nc4ccccc34)CC2)cc1 | 15% | . | . | 9% | . | .
CCCc1cc2c(-c3ccccc3)cc(=O)oc2cc1OCc1ccc(C(=O)O)o1 | 2%[57.1 µM] | ? | 24µM* | 7% | -24% | -29%
CCCc1nnc(SCC(=O)N2CCOCC2)n1CCCOC | 7% | -4% | 17µM* | 13%[57.1 µM] | -15% | -1%
COc1ccc(/C=C2\CCc3ccccc3C2=O)cc1CN1CCOCC1 | 14%[11.4 µM] | 6% | -5% | 9%[57.1 µM] | 2% | 7%
O=S(=O)(NCCN1CCOCC1)c1ccc(F)c(Cl)c1 | 17% | 3% | 3.4µM* | -4% | ? | -7%
Cn1cc(C=C2C(=O)CC(C)(C)CC2=O)c2ccccc21 | -8% | 20% | 27µM* | -3% | -18% | -16%
COc1ccc(-c2cccc(NS(=O)(=O)c3cccs3)c2)nn1 | 12%[57.1 µM] | 29% | . | -1%[57.1 µM] | -4% | .
COc1ccccc1NS(=O)(=O)c1ccc(C)c(NC(=O)NC2CCCCC2)c1 | -12%[57.1 µM] | 1% | -3% | 0%[57.1 µM] | 10% | 6%
O=C(O)CCCCCNS(=O)(=O)c1cccc2nsnc12 | 6%[57.1 µM] | 0% | -4% | 11%[57.1 µM] | -6% | 33%
CN1CCN(c2ncnc3ccc(-c4ccoc4)cc23)CC1 | . | . | . | . | 45µM* | 17%
CC1COc2ccccc2N1S(=O)(=O)c1cc(Cl)ccc1Cl (configuration not stated) | 15% | 3% | ? | 1% | -8% | -8%
CC1CCc2c(sc3[nH]c(=S)n(C)c(=O)c23)C1 (configuration not stated) | -17% | -1% | 11µM* | 0% | ? | 79µM*
CC(C)(C)[Si](C)(C)c1c2c(nc3ccc(OCc4ccccc4)cc13)-c1cccc(=O)n1C2 | . | . | . | . | . | 56µM*
C[C@H](C(=O)O)c1cccc(Oc2ccccc2)c1 | . | . | . | . | 0% | 19%
Cc1[nH]c(=O)[nH]c(=O)c1Sc1ccccc1[N+](=O)[O-] | 3% | 0% | 21µM* | -3% | -9% | 11%
C=CCCC(=O)N1CCC(n2nccc2NC(=O)c2ccccc2C)CC1 | -15% | 2% | -2% | -11% | -7% | 5%
COc1ccc(-c2noc(-c3ccccc3NC(=O)c3cc(OC)c(OC)c(OC)c3)n2)cc1 | -1% | -3% | . | -1% | 6% | .
CC(/C=C1\SC(=S)N(CC(=O)O)C1=O)=C\c1ccccc1 | -8% | 0% | ? | -5% | 45µM* | -23%
SMILES | rTrxR1 inhibitor | mIDH1 inhibitor | PLK1 PBD inh | TrxR1 substrate | VDR inhibitor | Sfp inh
CN(CC(=O)Nc1ccccc1Br)C(=O)C1CCN(C(=O)c2ccc(Cl)cc2)CC1 | 6% | 0% | -9% | 2% | -9% | .
CN(C)C(=O)c1ccc(-c2ccc3ncnc(NCc4cccs4)c3c2)cc1 | . | . | . | . | 49% | -6%
CCCCc1nc2c(c3c1C[C@H](C)OC3)CN(C(=O)c1ccco1)CC2 | . | . | . | . | . | -2%
CCOc1ccccc1Nc1ccc(C(=O)O)cc1NC(C)=O | 1%[57.1 µM] | 1% | -6% | -9% | -19% | 56µM*
CNC(=O)/C(C#N)=C/c1c(N2CCCCCC2)nc2c(C)cccn2c1=O | 16% | -18% | -10% | 78% | 9% | 10%
Cc1ccc(CN2C(=O)CSC(C)C2=O)cc1 (configuration not stated) | 19% | -8% | -17% | 3% | 6% | 11%
O=C(Cc1cccs1)N/N=C/C=C\c1ccco1 | ? | 14% | -16% | -5% | -26% | 7.9µM*
CC1(C)CC(=O)C(C=NCCN2CCN(C(=S)NC3CCCCC3)CC2)=C(O)C1 | -20% | 0% | -9% | -18% | -15% | 79µM*
CCCc1cc(CN(C)C(=O)c2ccc(OC3CCN(C(C)=O)CC3)c(OC)c2)[nH]n1 | . | -2% | 4% | . | . | .
CCN1CCN(C(=O)c2cc3cc(F)ccc3[nH]2)CC1 | 13% | 7% | -12% | 10%[57.1 µM] | -6% | 1%
Cc1cc(C)nc(/N=C2\NC(=O)CC(C(=O)O)N2c2ccc(C)c(C)c2)n1 (configuration not stated) | 19%[57.1 µM] | 10% | 24µM* | 5% | 50µM* | 5%
Cc1ccc(S(=O)(=O)N2CCCCC2)cc1NC(=O)COC(=O)Cc1cccc2ccccc12 | 10%[57.1 µM] | 20% | -2% | 5% | 3% | 6%
COc1cc(/C=C2/SC(=O)NC2=O)ccc1Oc1ccc([N+](=O)[O-])cc1[N+](=O)[O-] | -24% | 0% | ? | -12% | -20% | 50µM*
